Bioassay records from PubChem.
IDH1 R132H inh: human IDH1 R132H inhibition | IDH1-R132H enzyme, NADPH consumption, diaphorase/resazurin fluorescence | Potency, µM (series often up to 76.6 µM), actives largely listed as inhibitors | 390,000 tested, 0.093% active; also: nearly all actives have a fitted effect of over 65% in size
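IDH1-R132H (0.5 ug/mL dispensed) in pH 7.5 Tris buffer was preincubated 30 min with compound, then given a substrate mix of 0.016 mM NADPH and 2 mM alpha-KG for 80 min at room temperature; remaining NADPH was read by diaphorase/resazurin fluorescence.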
GLP1R inv ag: GLP-1 receptor (human) inverse agonism | HEK293 GLP-1R CRE-luciferase, luminescence, 24 h; GLP-1R form is constitutively active | P43220 | 410,000 tested, 1.6% active | Potency, µM (highest dose often 38.3 µM), usual class: inhibitors; also: nearly all actives have a fitted effect of over 55% in size
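qHTS in 1536-well format: reporter HEK293 cells expressing constitutive GLP-1R activity in DMEM + 10% Nu serum, 24 hr with compounds at 37 deg C, luminescence read after 12 min with detection reagent.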
HEK293 tox: cytotoxicity counter-screen for GLP-1 receptor inverse agonists; HEK293 cAMP-luciferase reporter cells, luminescence, 24 h; Potency, µM (top dose mostly 38.3 µM), actives largely listed as inhibitors; 410,000 tested, 0.13% active;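 also: loss of luciferase light is scored as toxicity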
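A 23 nL compound transfer followed 12 hours of cell culture at 37 deg C; exposure then lasted 24 hr. Luciferase assay detection reagent was dispensed and plates read for luminescence after a 12 min room-temperature wait.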
LDHA block: LDHA (human) enzyme inhibition; purified LDHA, NADH/diaphorase-resazurin fluorescence; active compounds read low; activity change, % (values are at about 110 or 230 µM); 480,000 tested, 0.15% active; AID 1347041; in the data active = activity change below about -30%; inconclusive = mostly about -25% to -30%
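Resorufin fluorescence (ex540/em590), read at 0 and 20 min after diaphorase/resazurin addition, reports the NADH left after a 5 min room-temperature reaction of 2 nM human LDH5 with 0.06 mM NADH and 0.2 mM pyruvate.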
PTHR1 ag: activates the human parathyroid hormone receptor PTHR1 | Q03431 | Potency, µM (titrated, usually from 115 µM), most hits filed as activators | 410,000 tested, 0.075% active | HEK293 GP2 PTHR1 cells, GloSensor cAMP luminescence, 1 h; also: nearly all actives have a fitted effect of over 55% in size
Target sequence (Q03431 whole entry, looked up): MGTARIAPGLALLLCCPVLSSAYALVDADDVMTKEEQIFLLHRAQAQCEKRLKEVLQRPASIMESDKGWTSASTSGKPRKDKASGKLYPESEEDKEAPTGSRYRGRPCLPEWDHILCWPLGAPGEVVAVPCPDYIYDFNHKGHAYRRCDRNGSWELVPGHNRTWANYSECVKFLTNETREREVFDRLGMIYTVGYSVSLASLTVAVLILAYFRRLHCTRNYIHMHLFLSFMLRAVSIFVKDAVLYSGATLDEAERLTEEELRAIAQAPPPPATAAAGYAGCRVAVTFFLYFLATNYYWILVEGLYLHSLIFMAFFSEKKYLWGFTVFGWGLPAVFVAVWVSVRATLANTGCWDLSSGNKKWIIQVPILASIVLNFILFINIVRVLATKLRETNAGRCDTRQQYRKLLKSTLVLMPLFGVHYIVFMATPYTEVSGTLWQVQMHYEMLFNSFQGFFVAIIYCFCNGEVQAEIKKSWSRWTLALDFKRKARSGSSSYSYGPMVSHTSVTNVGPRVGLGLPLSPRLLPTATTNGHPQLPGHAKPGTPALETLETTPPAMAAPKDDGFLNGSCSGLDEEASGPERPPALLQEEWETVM
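HEK-293-derived GP2 cells expressing PTHR1 and a GloSensor cAMP reporter, 3,000/well, plated overnight, given luciferin plus IBMX (each 0.5 mM as added) for 1 h at 37 °C, then compound for 1 h at 37 °C. Luminescence was read after 15 min at room temperature.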
GLP-1R agonist: GLP-1 receptor (human) agonism. Potency, µM (doses to about 45.6 µM), hits mostly activators. 380,000 tested, 0.007% active. AID 624172. HEK293 GLP-1R CRE-luciferase, luminescence, 4-6 h; cells express a hypersensitive GLP-1R form. P43220
A number is an active result; 0 = inactive; ? = inconclusive; - = not tested or not shown; [ ] = dose if it differs, or a comment. Rows were chosen to be rich in hits. Some 1.7% of all compounds tested hit in one or more screens of this group. Unless noted, calls follow the shape of the dose curve; as a rule, active = well fitted curve in the direction sought with a large enough effect; inconclusive = small, poorly fitted or top-dose-only effect, or another doubt; inactive = no such curve, though single readings can be large; an effect the other way counts as inactive or inconclusive.

SMILES	IDH1 R132H inh	GLP1R inv ag	HEK293 tox	LDHA block	PTHR1 ag	GLP-1R agonist
CS(=O)(=O)c1sc(C#N)c2c1C(=O)CC(c1ccccc1)C2 (centres undefined)	0	?	11µM	0	0	0
Cc1ccc(C(=O)C2CN(C)CC2C(=O)c2ccc(C)cc2)cc1 (centres undefined)	0	?	0	0	0	0
COc1cc([C@@H]2c3cc4c(cc3C[C@H]3COC(=O)[C@@H]32)OCO4)cc(OC)c1O	-	-	-	0	-	-
CCOc1cc(CNCCc2c[nH]c3ccccc23)cc(Cl)c1OC	0	11µM	?	0	0	0
CC(C)n1c(/C=C/[C@H](O)C[C@H](O)CC(=O)O)c(-c2ccc(F)cc2)c2ccccc21	0	3.2µM	0	0	0	0
CN(C)C(=S)SCC#N	-	-	-	0	-	-
CCn1cc(C(=O)Cn2cnc3ccccc32)c2ccccc21	-	-	-	0	-	-
O=S(=O)(c1ccc(Cl)c(NC(=S)N/N=C/c2ccc(O)cc2)c1)N1CCOCC1	0	?	10µM	0	0	0
Cc1ccc(OCC(=O)N2CCN(C3CCC(c4ccccc4)CC3)CC2)cc1 (centres undefined)	0	11µM	0	0	0	0
C=C1C(=O)OC2CC1C(O)CC(C)=CCCC(C)=CC(O)CC2C (centres undefined)	0	2.24µM	?	0	0	0
CCn1nc(-c2ccccc2)nc2c(=O)n(C)c(=O)nc1-2	0	5µM	?	0	0	0
CCOC(=O)c1c(C=O)c2ccccc2n1Cc1ccccc1	0	10µM	0	0	0	0
Ic1ccc(CN2CCNCC2)cc1	-	-	-	0	-	-
CNC(=O)NC(=O)CN1CCN(C(=O)Cc2cccc(OC)c2)CC1	-	-	-	0	-	-
Cc1cccc2[nH]cc(CCN)c12	-	-	-	0	-	-
Cc1cccc(OCC(=O)N2CCN(Cc3cccnc3)CC2)c1	0	0[7.66 µM]	0[7.66 µM]	-33	0	0
CN(C)CCCN(C(=O)CCc1ccccc1)c1nc2ccc(Br)cc2s1	0	6.31µM	?	0	0	0
CNC(=O)c1cccn(Cc2cccc(C(F)(F)F)c2)c1=O	0	0	0	0	0	0
CC1CCN(C(=O)N2c3ccccc3Sc3ccccc32)CC1	0	2µM	0	0	0	0
Cc1nc2c(=O)n(C)c(=O)nc-2n(C)n1	0	0	2µM	0	0	0
O=C(CN1CCN(C(=O)CNC(=O)c2ccc(-c3ccccc3)cc2)CC1)Nc1ccccc1Cl	0	10µM	0	0	0	0
CC12CN3CN(C1)CC(C)(C3)C2=O	-	-	-	0	-	-
Cc1cccc(Nc2nc(N)c([N+](=O)[O-])c(NCc3ccccc3)n2)c1	0	?	?	0	0	?
Cc1cc(Nc2cccc(C(F)(F)F)c2)nc2ccc(NC(=O)c3cccnc3)cc12	0	4µM	?	0	0	-
O=C(NCCN1CCC2(CC1)C(=O)NCN2c1cccc(F)c1)c1ccc2ccccc2c1	-	7.94µM	0	0	0	0
O=C1C=CC2C3C(=O)N(c4ccccc4)C(=O)C3C1N2Cc1ccccc1 (centres undefined)	0	?	10µM	0	0	0
Cc1[nH]nc2c1C(c1ccccc1)SCC(=O)N2 (centres undefined)	-	-	-	0	-	-
Cc1ccc(-c2cc(-c3ccc(C)cc3)[n+](-c3ccc(C(=O)O)cc3)c(-c3ccc(C)cc3)c2)cc1	0	0	0	0	-	0
Cn1cc(C(=O)NCC(=O)NC(C)(C)C)c2ccccc21	-	-	-	0	-	-
Cc1[nH]nc2c1C(c1ccc(OCC(N)=O)cc1)SCC(=O)N2 (centres undefined)	-	-	-	0	-	-
